The campaign covered roughly 1,300 compounds. About 630 (48%) were called active. Rule as the data show it: active = inhibition above about 6.5%; inactive = the rest. The set was probably picked from earlier hits. Many of the other results were omitted from the sample, so actives are more common in it than they were.

This test deals with Tyrosine-protein kinase ABL1 (Homo sapiens) + Ras and Rab interactor 1 (Homo sapiens) (UniProt P00519+Q13671). Briefly: disruptors of human Abl and Rin1 association – biochemical, TR-FRET, confirmation (AID 602124). The note with it: TR-FRET Rin1-Abl binding, purified proteins; at 7.35 µM; active compounds read high.
Tyrosine-protein kinase ABL1 (Homo sapiens) + Ras and Rab interactor 1 (Homo sapiens), sequence (P00519 whole entry, looked up): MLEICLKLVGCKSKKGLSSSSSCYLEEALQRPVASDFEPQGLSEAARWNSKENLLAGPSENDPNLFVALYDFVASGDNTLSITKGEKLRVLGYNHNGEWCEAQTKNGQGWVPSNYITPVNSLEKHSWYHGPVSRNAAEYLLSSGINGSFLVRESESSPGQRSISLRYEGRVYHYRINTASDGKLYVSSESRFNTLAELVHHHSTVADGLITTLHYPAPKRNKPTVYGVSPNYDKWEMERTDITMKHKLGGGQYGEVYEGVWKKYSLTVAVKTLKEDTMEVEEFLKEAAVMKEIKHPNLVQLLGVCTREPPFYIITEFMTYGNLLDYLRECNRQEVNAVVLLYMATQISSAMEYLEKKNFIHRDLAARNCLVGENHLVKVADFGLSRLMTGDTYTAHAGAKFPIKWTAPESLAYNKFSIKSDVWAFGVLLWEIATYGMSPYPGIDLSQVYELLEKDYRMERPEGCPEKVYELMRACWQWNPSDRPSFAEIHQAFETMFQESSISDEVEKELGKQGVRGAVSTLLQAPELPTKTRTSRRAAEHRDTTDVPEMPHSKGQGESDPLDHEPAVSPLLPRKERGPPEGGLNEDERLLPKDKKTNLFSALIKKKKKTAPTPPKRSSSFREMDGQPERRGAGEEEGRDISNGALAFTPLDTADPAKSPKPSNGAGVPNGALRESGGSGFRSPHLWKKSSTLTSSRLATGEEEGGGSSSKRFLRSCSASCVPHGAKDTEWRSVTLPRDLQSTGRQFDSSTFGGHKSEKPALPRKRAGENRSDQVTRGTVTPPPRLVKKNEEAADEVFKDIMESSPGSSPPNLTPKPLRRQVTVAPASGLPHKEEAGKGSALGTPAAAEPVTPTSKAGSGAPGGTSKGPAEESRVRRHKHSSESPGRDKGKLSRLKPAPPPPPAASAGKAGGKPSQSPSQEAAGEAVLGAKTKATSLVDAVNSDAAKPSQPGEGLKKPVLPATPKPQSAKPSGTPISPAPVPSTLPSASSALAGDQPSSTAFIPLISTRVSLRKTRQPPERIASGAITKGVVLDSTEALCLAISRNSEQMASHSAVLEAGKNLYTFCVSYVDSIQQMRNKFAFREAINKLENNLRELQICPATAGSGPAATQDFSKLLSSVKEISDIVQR
Tyrosine-protein kinase ABL1 (Homo sapiens) + Ras and Rab interactor 1 (Homo sapiens), sequence (Q13671 whole entry, looked up): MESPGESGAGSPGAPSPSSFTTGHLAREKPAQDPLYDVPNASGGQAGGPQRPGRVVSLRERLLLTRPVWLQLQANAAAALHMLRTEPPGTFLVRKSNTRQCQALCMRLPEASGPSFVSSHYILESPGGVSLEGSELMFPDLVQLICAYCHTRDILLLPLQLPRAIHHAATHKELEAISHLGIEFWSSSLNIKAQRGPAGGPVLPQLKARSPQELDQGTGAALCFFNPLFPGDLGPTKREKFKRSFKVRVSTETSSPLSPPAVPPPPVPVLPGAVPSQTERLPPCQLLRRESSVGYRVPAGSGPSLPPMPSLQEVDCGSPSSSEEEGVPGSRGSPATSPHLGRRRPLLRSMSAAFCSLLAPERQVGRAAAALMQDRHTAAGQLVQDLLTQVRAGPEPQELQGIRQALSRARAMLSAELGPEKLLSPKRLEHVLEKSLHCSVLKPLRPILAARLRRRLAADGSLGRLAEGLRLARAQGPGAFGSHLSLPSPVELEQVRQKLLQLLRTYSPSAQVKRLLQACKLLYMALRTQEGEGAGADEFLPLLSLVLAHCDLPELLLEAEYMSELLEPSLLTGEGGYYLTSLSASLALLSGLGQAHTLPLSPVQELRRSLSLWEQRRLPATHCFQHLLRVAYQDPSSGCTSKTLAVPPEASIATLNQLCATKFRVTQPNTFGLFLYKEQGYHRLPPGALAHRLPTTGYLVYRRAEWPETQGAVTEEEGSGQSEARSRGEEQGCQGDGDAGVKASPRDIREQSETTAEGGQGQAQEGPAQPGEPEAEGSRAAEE
On to `CSCCC(c1nnnn1C(C)(C)C)N1CCC(n2c(=O)[nH]c3ccccc32)CC1` (stereo unspecified), for which the inhibition was 16.5% (active).

Source of the values: PubChem BioAssay AID602124 (The Scripps Research Institute Molecular Screening Center, 2011).
